# Screening data (PubChem BioAssay)
# Marburg entry inh = inhibitors of Marburg virus binding or cell entry; Marburg virus pseudotyped entry inhibition, cell reporter; Potency, µM (titrated, usually from 37.8 µM), inactives show top-dose activity change, negative = inhibition, actives largely listed as inhibitors; 300,000 compounds, 1.8% hits; AID 540276; calls by dose curve; tested in HEK293 cells
# Vaccinia Venus = inhibitors of vaccinia virus (Venus reporter); Vaccinia virus Venus reporter expression, fluorescence; Potency, µM (highest dose often 36.5 µM), inactives show at the top dose activity change, negative = inhibition, actives largely listed as inhibitors; 330,000 compounds, 0.46% hits; AID 720580; calls by dose curve; tested in A549 cells; further: nearly all actives have a fitted effect of over 30% in size
# LASV entry inh = inhibitors of Lassa virus binding or cell entry; Lassa virus pseudotype entry inhibition, cell reporter; Potency, µM (titrated, usually from 37.9 µM), inactives show at the highest dose activity change, negative = inhibition, actives largely listed as inhibitors; 300,000 compounds, 1.2% hits; AID 540256; calls by dose curve; tested in HEK293 cells; further: nearly all actives have a fitted effect of over 50% in size
# Vaccinia mCherry = vaccinia inhibition (mCherry reporter) | 310,000 compounds, 0.63% hits | Potency, µM (titrated, usually from 36.5 µM), without a hit: at the highest dose activity change, negative = inhibition, actives largely listed as inhibitors | AID 720579 | Vaccinia virus mCherry reporter infection, fluorescence; calls by dose curve; tested in A549 cells; further: nearly all actives have a fitted effect of over 35% in size
# FMDV inh = antivirals against foot and mouth disease virus. Potency, µM (titrated, usually from 57.9 µM), inactives show at the top dose activity change, negative = inhibition, hits mostly inhibitors. AID 1159524. 410,000 compounds, 1.2% hits. FMDV antiviral cell-based qHTS; calls by dose curve; tested in HEK293T cells; further: read-out not given here; nearly all actives have a fitted effect of over 45% in size
# Sm TGR inh = inhibitors of Schistosoma mansoni thioredoxin glutathione reductase | Q962Y6 | purified TGR, DTNB reduction, TNB absorbance 405 nm | Potency, µM (highest dose often 114 µM), for the others: top-dose activity change, negative = inhibition, hits mostly inhibitors | 360,000 compounds, 3% hits; active means well fitted inhibition curve with a large enough effect; inconclusive means small, poorly fitted or top-dose-only effect; inactive means no such curve, though single readings can be large or run the other way; further: nearly all actives have a fitted effect of over 60% in size
#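 First, TGR (20 nM dispensed) and NADPH were mixed with compound. Second, a 15 min room-temperature incubation followed. Third, further NADPH and then DTNB were added to start the reaction. Finally, TNB absorbance was monitored kinetically.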
# Numbers without * were called inactive; i = inactive; ? = inconclusive; . = not tested or not shown; [ ] = remark or other dose. In the library only some 5.4% were active in any assay of this set; here they are far more common. On the % scale 0 is the no-effect control and ±100 the full control effect; potency means the concentration at half of the fitted maximal effect.
SMILES,Marburg entry inh,Vaccinia Venus,LASV entry inh,Vaccinia mCherry,FMDV inh,Sm TGR inh
CC(=O)Nc1ccc2nc(-c3ccc(Br)o3)[nH]c2c1,4.2%,-13.5%,?,-2.2%,55.9%,25.1µM*
COC(=O)c1[nH]c2cc(OC)ccc2c1NC(=O)CCN1CCN(c2cccc(C)c2C)CC1,?,?,?,.,39.8µM*,5.2%
CCCCCCCCOC(=O)c1c(CSC(=N)N)n(C)c2cc(Br)c(OC(C)=O)cc12,.,.,.,.,?,-10.2%
CC(=O)c1ccc(NC2=C(N3CCOCC3)C(=O)c3ccccc3C2=O)cc1,?,-19.4%,?,-8.3%,.,-15.6%
O=C(c1cc(-c2ccc(Br)cc2)on1)N1CCOCC1,?,-16.1%,2.51µM*,-19.5%,20.7%,-2.4%
Cc1cc(N/N=C/c2ccc(O)cc2O)c2ccccc2n1,.,.,.,.,-4.7%,3.3%
Cc1cccc(C)c1OCC(=O)N/N=C/C=C/c1ccco1,.,.,.,.,13.7%,15.8µM*
Cc1ccc2c(=O)[nH]c(Nc3nc(C)cc(-c4ccccc4)n3)nc2c1,.,-26.5%,.,-10.1%,7.0%,-4.6%
CN(C)c1ccc(/C=C2\C(=O)NC(=O)N(CCc3ccc(F)cc3)C2=O)cc1,.,.,.,.,-3.3%,3.98µM*
CCS(=O)(=O)c1ncc(Cl)c(C(=O)Nc2ccccc2)n1,?,?,?,?,?,7.94µM*
CCc1c(C(=O)Nc2ncn(Cc3cccc(C)c3)n2)csc1C,17.3%,.,5.8%,.,-15.1%,-19.9%
CCN(CC)CCCN1C(=O)C(O)=C(C(=O)c2ccc(C)o2)C1c1ccc(C)o1 (stereo not drawn),8.0%,-9.2%,8.0%,i,-16.5%,50.1µM*
CC(=O)c1cccc(NC(=O)c2ccc([N+](=O)[O-])o2)c1,?,-2.2%[7.34 µM],?,-2.4%[7.34 µM],1.7%,.
O=C(CCl)N1N=C(c2ccco2)CC1c1cccs1 (stereo not drawn),?,?,-26.7%,8.91µM*,?,3.16µM*
CCN(CC)S(=O)(=O)c1cccc(NC(=O)Nc2cccc(C(F)(F)F)c2)c1,14.6µM*,.,16.4µM*,.,17.8µM*,-2.0%
Cc1cccc(N2CCN(C(=O)Cc3c(C(=O)O)c(C)cn3C)CC2C)c1 (stereo not drawn),.,-13.9%,10.6%[46.1 µM],-7.5%,0.0%,8.2%
CC(C)n1cc(/C=C/c2cc[n+](C)cc2)c2ccccc21,2.51µM*,125.9%,?,?,?,-20.7%
COc1cc(NC(=O)C23CC4CC(C2)CC(n2cnc([N+](=O)[O-])n2)(C4)C3)cc(OC)c1,2.51µM*,-12.2%,-11.1%,-12.8%,-14.8%,-24.7%
O=C(NCc1nnc(SCc2ccc(C(F)(F)F)cc2)n1-c1ccccc1)C12CC3CC(CC(C3)C1)C2,11.2µM*,-19.1%,?,-15.1%,?,-2.5%
COc1ccc(CCCc2nnc(SCC(=O)Nc3ccc(C)cc3)o2)cc1,-1.6%[46.1 µM],-2.0%,3.1%[46.1 µM],-9.3%,-29.2%,6.9%
N#CC(C#N)=NNc1ccc([N+](=O)[O-])cc1,?,31.2%,?,-1.8%,-20.8%,25.1µM*
O=C(c1ccc(CS(=O)(=O)c2ccccc2)o1)N1CCC2(CC1)OCCO2,-17.9%,.,18.8%,.,5.9%,22.4µM*
CCN1C(=NCc2ccc3c(c2)OCO3)NC(c2ccccc2)C(C(=O)OC)=C1C (stereo not drawn),-18.1%[14.2 µM],.,.,.,.,.
CCOc1ccccc1OCC(O)CNC (stereo not drawn),-3.6%,.,6.2%,.,-15.2%,-17.7%
Cc1ccc(C(C(=O)NC2CCCC2)N(C(=O)c2csnn2)C2CC2)cc1 (stereo not drawn),?,0.0%,-22.3%[46.1 µM],-2.1%,13.8%,-1.5%
O=C(Nc1ccc(F)c(F)c1)c1ccc(-n2cncn2)c([N+](=O)[O-])c1,.,.,.,.,-14.5%,4.2%
CC(NC(=O)/C=C/c1ccco1)c1nc2ccccc2n1Cc1c(Cl)cccc1Cl (stereo not drawn),-17.9%,-16.5%,-1.3%,-22.9%,-22.9%,25.1µM*
Cc1ccc(N2CC(NC(=O)c3ccc(S(=O)(=O)N4CCOCC4)cc3)CC2=O)cc1 (stereo not drawn),.,-4.6%[7.34 µM],-9.7%[46.1 µM],-5.4%[7.34 µM],-13.0%,7.4%
CCS(=O)(=O)NCc1c(C)ncc2c1CCN(C(=O)c1csc(-c3cccs3)n1)C2,.,0.0%,.,-4.6%,-7.2%,.
COC(CNC(=O)c1ccc2c3c(onc13)-c1ccccc1C2=O)OC,?,110.5%,?,i,?,12.6µM*
